Results published in the supplement of paper PMC8728848.
Shown is part of a subset that was picked to be rich in the strongest signals.

What was measured:
Test in all cases: glycan array binding signal (z-score within array); higher = stronger binding
Conditions in all cases: glycan notation: IUPAC condensed, linker removed
[1] = biological target: Fuc(a1-2)Gal(b1-3)GalNAc(b1-4)[Neu5Ac(a2-3)]Gal(b1-4)Glc
Outline: (§1)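 From the Consortium for Functional Glycomics database, 3228 arrays were curated, keeping only those whose protein sequence was available. Binding is given as a within-array Z-score averaged across arrays sharing a protein sequence and across linkers. Negative Z-scores can be read as non-binding.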

[2] = biological target: Fuc(a1-2)Gal(b1-3)GlcNAc(b1-2)Man(a1-3)[Fuc(a1-2)Gal(b1-3)GlcNAc(b1-2)Man(a1-6)]Man(b1-4)GlcNAc(b1-4)[Fuc(a1-6)]GlcNAc
Outline: as §1

[3] = biological target: Fuc(a1-2)Gal(b1-3)[Fuc(a1-4)]GlcNAc(b1-2)Man(a1-3)[Fuc(a1-2)Gal(b1-3)[Fuc(a1-4)]GlcNAc(b1-2)Man(a1-3)]Man(b1-4)GlcNAc(b1-4)GlcNAc
Outline: as §1

[4] = biological target: Fuc(a1-2)Gal(b1-3)[Fuc(a1-4)]GlcNAc(b1-2)Man(a1-3)[Fuc(a1-2)Gal(b1-3)[Fuc(a1-4)]GlcNAc(b1-2)Man(a1-6)]Man(b1-4)GlcNAc(b1-4)GlcNAc
Outline: as §1

[5] = biological target: Fuc(a1-2)Gal(b1-4)Fuc(a1-3)]GlcNAc(b1-2)Man(a1-3)[Fuc(a1-2)Gal(b1-4)[Fuc(a1-3)]GlcNAc(b1-2)Man(a1-6)]Man(b1-4)GlcNAc(b1-4)GlcNAc
Outline: as §1

[6] = biological target: Fuc(a1-2)Gal(b1-4)[Fuc(a1-3)]GlcNAc(b1-2)Man(a1-3)[Fuc(a1-2)Gal(b1-4)[Fuc(a1-3)]GlcNAc(b1-2)Man(a1-6)]Man(b1-4)GlcNAc(b1-4)GlcNAc
Outline: as §1

[7] = biological target: Fuc(a1-2)[Gal(a1-3)]Gal(b1-3)GlcNAc(b1-3)GalNAc
Outline: as §1

[8] = biological target: Fuc(a1-2)[Gal(a1-3)]Gal(b1-4)GlcNAc(b1-2)Man(a1-3)[Fuc(a1-2)[Gal(a1-3)]Gal(b1-4)GlcNAc(b1-2)Man(a1-6)]Man(b1-4)GlcNAc(b1-4)[Fuc(a1-6)]GlcNAc
Outline: as §1

[9] = biological target: Fuc(a1-2)[Gal(a1-3)]Gal(b1-4)GlcNAc(b1-3)[Fuc(a1-2)[Gal(a1-3)]Gal(b1-4)GlcNAc(b1-6)]GalNAc
Outline: as §1

[10] = biological target: Fuc(a1-2)[Gal(a1-3)]Gal(b1-4)[Fuc(a1-3)]Glc
Outline: as §1

[11] = biological target: Fuc(a1-2)[GalNAc(a1-3)]Gal
Outline: as §1

[12] = biological target: Fuc(a1-2)[GalNAc(a1-3)]Gal(b1-3)GalNAc(a1-3)[Fuc(a1-2)]Gal(b1-4)GlcNAc
Outline: as §1

[13] = biological target: Fuc(a1-2)[GalNAc(a1-3)]Gal(b1-4)Glc
Outline: as §1

[14] = biological target: Fuc(a1-3)[Gal3S(b1-4)]Glc
Outline: as §1

[15] = biological target: Gal(b1-3)GalNAc(a1-3)[Fuc(a1-2)]Gal(b1-4)GlcNAc
Outline: as §1

[16] = biological target: Gal(b1-3)GlcNAc(b1-2)Man(a1-3)[GlcNAc(b1-4)][Gal(b1-3)GlcNAc(b1-2)Man(a1-6)]Man(b1-4)GlcNAc(b1-4)GlcNAc
Outline: as §1

[17] = biological target: Gal(b1-3)GlcNAc(b1-3)Gal(b1-4)GlcNAc(b1-3)Gal(b1-4)GlcNAc(b1-2)[Gal(b1-3)GlcNAc(b1-3)Gal(b1-4)GlcNAc(b1-3)Gal(b1-4)GlcNAc(b1-6)]Man(a1-6)[Gal(b1-3)GlcNAc(b1-3)Gal(b1-4)GlcNAc(b1-3)Gal(b1-4)GlcNAc(b1-2)Man(a1-3)]Man(b1-4)GlcNAc(b1-4)[Fuc(a1-6)]GlcNAc
Outline: as §1

[18] = biological target: Gal(b1-3)GlcNAc(b1-3)Gal(b1-4)[Fuc(a1-3)]GlcNAc
Outline: as §1

[19] = biological target: Gal(b1-3)[Fuc(a1-4)]GlcNAc(b1-2)Man
Outline: as §1

[20] = biological target: Gal(b1-4)GalNAc(b1-3)[Fuc(a1-2)]Gal(b1-4)GlcNAc
Outline: as §1

[21] = biological target: Gal(b1-4)GlcNAc(b1-2)Man(a1-3)[Gal(b1-4)GlcNAc(b1-2)Man(a1-6)]Man(b1-4)GlcNAc(b1-4)GlcNAc
Outline: as §1

[22] = biological target: Gal(b1-4)GlcNAc(b1-2)Man(a1-6)[Man(a1-3)]Man(b1-4)GlcNAc(b1-4)GlcNAc
Outline: as §1

[23] = biological target: Gal(b1-4)GlcNAc(b1-2)[Gal(b1-4)GlcNAc(b1-4)]Man(a1-3)[Gal(b1-4)GlcNAc(b1-2)Man(a1-6)]Man(b1-4)GlcNAc(b1-4)GlcNAc
Outline: as §1

[24] = biological target: Gal(b1-4)GlcNAc(b1-2)[Gal(b1-4)GlcNAc(b1-4)]Man(a1-3)[Gal(b1-4)GlcNAc(b1-2)[Gal(b1-4)GlcNAc(b1-6)]Man(a1-6)]Man(b1-4)GlcNAc(b1-4)GlcNAc
Outline: as §1

[25] = biological target: Gal(b1-4)GlcNAc(b1-2)[Gal(b1-4)GlcNAc(b1-4)]Man(a1-3)[GlcNAc(b1-4)][Gal(b1-4)GlcNAc(b1-2)Man(a1-6)]Man(b1-4)GlcNAc(b1-4)GlcNAc
Outline: as §1

[26] = biological target: Gal(b1-4)GlcNAc(b1-3)Gal(b1-3)GalNAc
Outline: as §1

[27] = biological target: Gal(b1-4)GlcNAc(b1-3)Gal(b1-4)GlcNAc(b1-2)Man(a1-3)[Gal(b1-4)GlcNAc(b1-3)Gal(b1-4)GlcNAc(b1-2)Man(a1-6)]Man(b1-4)GlcNAc(b1-4)[Fuc(a1-6)]GlcNAc
Outline: as §1

B1: Flo1 (Saccharomyces cerevisiae), P32768 (protein)
chain: SGATEACLPAGQRKSGMNINFYQYSLKDSSTYSNAAYMAYGYASKTKLGSVGGQTDISIDYNIPCVSSSGTFPCPQEDSYGNWGCKGMGACSNSQGIAYWSTDLFGFYTTPTNVTLEMTGYFLPPQTGSYTFKFATVDDSAILSVGGATAFNCCAQQQPPITSTNFTIDGIKPWGGSLPPNIEGTVYMYAGYYYPMKVVYSNAVSWGTLPISVTLPDGTTVSDDFEGYVYSFDDDLSQSNCTVPDPSNY
Q: How did the “glycan array binding signal (z-score)” value [1] turn out when B1 was run?
A: The value was -0.19.

Q: What about the “glycan array binding signal (z-score)” value [2] of the same binder?
A: Its value is 1.41.

Q: What about the “glycan array binding signal (z-score)” value [3] of the same binder?
A: The value was -0.362.

Q: What about the “glycan array binding signal (z-score)” value [4] of the same binder?
A: Its value is 2.44.

Q: And the “glycan array binding signal (z-score)” value [5]?
A: The value was 3.01.

Q: What about the “glycan array binding signal (z-score)” value [6] of the same binder?
A: Its value is 2.48.

Q: And the “glycan array binding signal (z-score)” value [7]?
A: Its value is 2.18.

Q: What about the “glycan array binding signal (z-score)” value [8] of the same binder?
A: The value was 3.01.

Q: What about the “glycan array binding signal (z-score)” value [9] of the same binder?
A: The value was 0.353.

Q: What about the “glycan array binding signal (z-score)” value [10] of the same binder?
A: Its value is -0.047.

Q: And the “glycan array binding signal (z-score)” value [11]?
A: Its value is -0.514.

Q: What about the “glycan array binding signal (z-score)” value [12] of the same binder?
A: Its value is 0.065.

Q: And the “glycan array binding signal (z-score)” value [13]?
A: The value was 0.017.

Q: What about the “glycan array binding signal (z-score)” value [14] of the same binder?
A: The value was 0.119.

Q: And the “glycan array binding signal (z-score)” value [15]?
A: Its value is -0.653.

Q: And the “glycan array binding signal (z-score)” value [16]?
A: Its value is 1.05.

Q: What about the “glycan array binding signal (z-score)” value [17] of the same binder?
A: Its value is 2.69.

Q: And the “glycan array binding signal (z-score)” value [18]?
A: The value was -0.364.

Q: What about the “glycan array binding signal (z-score)” value [19] of the same binder?
A: The value was 2.33.

Q: What about the “glycan array binding signal (z-score)” value [20] of the same binder?
A: Its value is 0.699.

Q: And the “glycan array binding signal (z-score)” value [21]?
A: The value was -0.067.

Q: What about the “glycan array binding signal (z-score)” value [22] of the same binder?
A: Its value is 0.098.

Q: What about the “glycan array binding signal (z-score)” value [23] of the same binder?
A: The value was -0.087.

Q: And the “glycan array binding signal (z-score)” value [24]?
A: Its value is 0.251.

Q: What about the “glycan array binding signal (z-score)” value [25] of the same binder?
A: Its value is 0.797.

Q: What about the “glycan array binding signal (z-score)” value [26] of the same binder?
A: The value was -0.714.

Q: And the “glycan array binding signal (z-score)” value [27]?
A: Its value is 8.23.
